Laboratory results from the supplement of paper PMC11732987, “Enantioselective OTUD7B fragment discovery through chemoproteomics screening and high-throughput optimisation” (Communications Chemistry, 2025).

Assays:
Test in all cases: log2 ratio of Biotin-Ahx-Ub-VS probe labelling (fragment/DMSO); higher = less target engagement (more negative = stronger competition), active = hit call of the paper (q ≤ 0.05, log2 ratio ≤ -1)
Conditions in all cases: compound concentration: 200 uM; treatment time: 3 h
USP19 = target: T1, USP19 (UniProt O94966)
T1 sequence (whole entry): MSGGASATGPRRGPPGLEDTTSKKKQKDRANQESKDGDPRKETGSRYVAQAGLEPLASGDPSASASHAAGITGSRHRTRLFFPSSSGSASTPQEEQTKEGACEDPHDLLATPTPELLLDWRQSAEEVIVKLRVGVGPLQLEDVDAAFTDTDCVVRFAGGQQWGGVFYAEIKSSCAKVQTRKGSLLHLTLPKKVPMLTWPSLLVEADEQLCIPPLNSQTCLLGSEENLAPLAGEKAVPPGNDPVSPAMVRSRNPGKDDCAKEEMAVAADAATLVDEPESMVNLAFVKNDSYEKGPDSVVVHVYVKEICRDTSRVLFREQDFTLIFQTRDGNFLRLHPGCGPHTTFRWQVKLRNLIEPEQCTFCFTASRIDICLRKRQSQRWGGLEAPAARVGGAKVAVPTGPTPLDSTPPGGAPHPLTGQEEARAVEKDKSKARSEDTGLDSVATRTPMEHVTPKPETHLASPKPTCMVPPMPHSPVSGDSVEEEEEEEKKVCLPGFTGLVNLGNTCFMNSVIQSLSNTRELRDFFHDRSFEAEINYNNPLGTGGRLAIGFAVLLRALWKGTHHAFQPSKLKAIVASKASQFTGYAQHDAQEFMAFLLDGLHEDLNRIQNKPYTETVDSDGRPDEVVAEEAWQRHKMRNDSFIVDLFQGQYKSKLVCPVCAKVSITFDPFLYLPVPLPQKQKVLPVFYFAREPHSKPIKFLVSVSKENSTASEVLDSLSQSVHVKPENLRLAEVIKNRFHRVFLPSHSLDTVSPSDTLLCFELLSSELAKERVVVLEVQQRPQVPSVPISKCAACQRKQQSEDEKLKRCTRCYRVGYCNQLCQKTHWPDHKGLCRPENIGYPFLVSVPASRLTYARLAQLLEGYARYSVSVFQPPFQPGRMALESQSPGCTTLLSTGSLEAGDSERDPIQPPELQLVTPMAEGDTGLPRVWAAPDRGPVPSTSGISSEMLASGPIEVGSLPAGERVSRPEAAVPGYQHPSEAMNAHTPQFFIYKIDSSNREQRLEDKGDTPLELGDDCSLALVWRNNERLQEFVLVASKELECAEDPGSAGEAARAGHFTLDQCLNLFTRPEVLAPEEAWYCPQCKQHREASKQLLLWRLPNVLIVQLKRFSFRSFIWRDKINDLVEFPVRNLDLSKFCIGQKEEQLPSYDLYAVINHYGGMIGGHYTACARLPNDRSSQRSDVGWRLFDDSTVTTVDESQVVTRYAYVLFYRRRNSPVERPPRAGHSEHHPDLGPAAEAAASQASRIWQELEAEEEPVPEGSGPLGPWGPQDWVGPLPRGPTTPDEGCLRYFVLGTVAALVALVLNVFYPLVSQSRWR
Method in brief: (§1)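 Each value is an average log2 ratio of fragment to vehicle, tested by unpaired t-test. The underlying Spectronaut label-free quantities were global-median-normalised, and only proteins with ≥2 unique peptides were included. Triplicate HEK293T lysate samples (495 µg) were exposed to fragment at 200 µM or vehicle for 3 h, then to Biotin-Ahx-Ub-VS at 0.5 µM final for 1 h, before NeutrAvidin enrichment of labelled DUBs, LysC and trypsin digestion, and diaPASEF LC-MS/MS.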

USP22 = target: T2, USP22 (UniProt Q9UPT9)
T2 sequence (whole entry): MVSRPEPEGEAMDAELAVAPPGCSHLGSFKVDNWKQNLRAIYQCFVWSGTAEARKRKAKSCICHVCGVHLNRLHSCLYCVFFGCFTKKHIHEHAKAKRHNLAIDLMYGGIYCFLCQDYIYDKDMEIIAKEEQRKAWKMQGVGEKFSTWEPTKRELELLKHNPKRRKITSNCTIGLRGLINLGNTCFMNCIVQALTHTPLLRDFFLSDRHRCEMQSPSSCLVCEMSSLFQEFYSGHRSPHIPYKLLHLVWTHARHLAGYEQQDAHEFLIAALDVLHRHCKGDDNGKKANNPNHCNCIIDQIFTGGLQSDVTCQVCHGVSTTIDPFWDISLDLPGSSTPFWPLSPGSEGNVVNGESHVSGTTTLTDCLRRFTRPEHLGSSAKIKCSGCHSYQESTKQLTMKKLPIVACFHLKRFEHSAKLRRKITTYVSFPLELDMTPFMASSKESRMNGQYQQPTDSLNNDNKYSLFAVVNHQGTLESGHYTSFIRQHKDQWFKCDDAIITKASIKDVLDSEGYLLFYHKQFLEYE
Method in brief: as §1

USP24 = USP24 (UniProt Q9UPU5)
Method in brief: as §1

USP25 = target: T3, USP25 (UniProt Q9UHP3)
T3 sequence (whole entry): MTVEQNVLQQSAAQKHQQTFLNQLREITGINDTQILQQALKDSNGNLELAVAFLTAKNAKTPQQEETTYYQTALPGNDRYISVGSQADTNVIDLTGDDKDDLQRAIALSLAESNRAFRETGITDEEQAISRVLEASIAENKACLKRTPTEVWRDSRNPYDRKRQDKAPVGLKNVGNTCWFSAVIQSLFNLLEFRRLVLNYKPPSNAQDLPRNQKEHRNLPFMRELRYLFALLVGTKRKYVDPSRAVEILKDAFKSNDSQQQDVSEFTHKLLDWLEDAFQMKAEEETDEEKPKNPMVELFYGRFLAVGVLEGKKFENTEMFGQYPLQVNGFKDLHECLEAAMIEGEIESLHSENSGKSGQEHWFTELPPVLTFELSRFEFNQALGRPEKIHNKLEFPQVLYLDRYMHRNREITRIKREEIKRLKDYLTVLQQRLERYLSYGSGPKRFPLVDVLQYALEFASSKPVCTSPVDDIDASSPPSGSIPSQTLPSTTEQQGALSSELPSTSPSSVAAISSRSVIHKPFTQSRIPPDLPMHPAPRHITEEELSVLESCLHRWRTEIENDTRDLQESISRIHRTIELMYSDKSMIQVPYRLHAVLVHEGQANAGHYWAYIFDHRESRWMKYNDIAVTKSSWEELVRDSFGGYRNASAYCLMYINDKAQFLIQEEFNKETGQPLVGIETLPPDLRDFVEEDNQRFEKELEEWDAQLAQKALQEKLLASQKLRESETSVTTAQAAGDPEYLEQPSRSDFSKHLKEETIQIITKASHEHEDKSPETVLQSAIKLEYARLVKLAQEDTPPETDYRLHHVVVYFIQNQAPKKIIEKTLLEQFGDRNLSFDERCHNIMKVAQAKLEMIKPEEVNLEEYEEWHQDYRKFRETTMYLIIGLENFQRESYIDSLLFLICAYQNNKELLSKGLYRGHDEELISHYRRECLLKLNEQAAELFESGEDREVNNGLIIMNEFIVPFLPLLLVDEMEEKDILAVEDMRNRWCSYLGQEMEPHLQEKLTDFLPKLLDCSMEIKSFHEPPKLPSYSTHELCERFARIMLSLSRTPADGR
Method in brief: as §1

USP28 = target: T4, USP28 (UniProt Q96RU2)
T4 sequence (whole entry): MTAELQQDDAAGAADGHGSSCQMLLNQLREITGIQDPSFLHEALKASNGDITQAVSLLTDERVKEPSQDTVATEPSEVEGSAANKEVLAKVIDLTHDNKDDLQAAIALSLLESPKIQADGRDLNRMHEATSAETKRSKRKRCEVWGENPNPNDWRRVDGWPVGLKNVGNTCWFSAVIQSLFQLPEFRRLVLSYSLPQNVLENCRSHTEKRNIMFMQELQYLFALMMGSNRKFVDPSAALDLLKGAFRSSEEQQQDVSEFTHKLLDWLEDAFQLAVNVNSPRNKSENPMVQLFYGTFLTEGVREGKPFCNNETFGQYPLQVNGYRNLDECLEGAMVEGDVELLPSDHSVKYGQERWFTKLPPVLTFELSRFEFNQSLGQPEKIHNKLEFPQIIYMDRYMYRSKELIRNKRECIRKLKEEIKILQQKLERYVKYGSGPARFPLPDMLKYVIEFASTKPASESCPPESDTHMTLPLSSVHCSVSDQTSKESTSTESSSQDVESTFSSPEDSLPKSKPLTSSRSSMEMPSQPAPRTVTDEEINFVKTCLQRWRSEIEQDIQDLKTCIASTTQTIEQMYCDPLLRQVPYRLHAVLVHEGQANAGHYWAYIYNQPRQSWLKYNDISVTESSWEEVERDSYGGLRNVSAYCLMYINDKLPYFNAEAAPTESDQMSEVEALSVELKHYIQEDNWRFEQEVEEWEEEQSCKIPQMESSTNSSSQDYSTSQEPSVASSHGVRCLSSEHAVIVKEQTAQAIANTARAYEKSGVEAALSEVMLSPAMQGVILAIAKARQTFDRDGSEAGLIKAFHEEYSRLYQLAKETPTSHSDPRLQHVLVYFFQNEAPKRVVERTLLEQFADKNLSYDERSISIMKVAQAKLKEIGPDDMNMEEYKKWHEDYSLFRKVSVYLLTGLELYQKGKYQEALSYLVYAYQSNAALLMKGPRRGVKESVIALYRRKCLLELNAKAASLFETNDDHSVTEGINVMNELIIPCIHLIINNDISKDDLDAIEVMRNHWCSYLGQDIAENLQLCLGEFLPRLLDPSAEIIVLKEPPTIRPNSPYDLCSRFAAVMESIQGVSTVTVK
Method in brief: as §1

Measured: log2 ratio of Biotin-Ahx-Ub-VS probe labelling

USP24, sequence (Q9UPU5 whole entry): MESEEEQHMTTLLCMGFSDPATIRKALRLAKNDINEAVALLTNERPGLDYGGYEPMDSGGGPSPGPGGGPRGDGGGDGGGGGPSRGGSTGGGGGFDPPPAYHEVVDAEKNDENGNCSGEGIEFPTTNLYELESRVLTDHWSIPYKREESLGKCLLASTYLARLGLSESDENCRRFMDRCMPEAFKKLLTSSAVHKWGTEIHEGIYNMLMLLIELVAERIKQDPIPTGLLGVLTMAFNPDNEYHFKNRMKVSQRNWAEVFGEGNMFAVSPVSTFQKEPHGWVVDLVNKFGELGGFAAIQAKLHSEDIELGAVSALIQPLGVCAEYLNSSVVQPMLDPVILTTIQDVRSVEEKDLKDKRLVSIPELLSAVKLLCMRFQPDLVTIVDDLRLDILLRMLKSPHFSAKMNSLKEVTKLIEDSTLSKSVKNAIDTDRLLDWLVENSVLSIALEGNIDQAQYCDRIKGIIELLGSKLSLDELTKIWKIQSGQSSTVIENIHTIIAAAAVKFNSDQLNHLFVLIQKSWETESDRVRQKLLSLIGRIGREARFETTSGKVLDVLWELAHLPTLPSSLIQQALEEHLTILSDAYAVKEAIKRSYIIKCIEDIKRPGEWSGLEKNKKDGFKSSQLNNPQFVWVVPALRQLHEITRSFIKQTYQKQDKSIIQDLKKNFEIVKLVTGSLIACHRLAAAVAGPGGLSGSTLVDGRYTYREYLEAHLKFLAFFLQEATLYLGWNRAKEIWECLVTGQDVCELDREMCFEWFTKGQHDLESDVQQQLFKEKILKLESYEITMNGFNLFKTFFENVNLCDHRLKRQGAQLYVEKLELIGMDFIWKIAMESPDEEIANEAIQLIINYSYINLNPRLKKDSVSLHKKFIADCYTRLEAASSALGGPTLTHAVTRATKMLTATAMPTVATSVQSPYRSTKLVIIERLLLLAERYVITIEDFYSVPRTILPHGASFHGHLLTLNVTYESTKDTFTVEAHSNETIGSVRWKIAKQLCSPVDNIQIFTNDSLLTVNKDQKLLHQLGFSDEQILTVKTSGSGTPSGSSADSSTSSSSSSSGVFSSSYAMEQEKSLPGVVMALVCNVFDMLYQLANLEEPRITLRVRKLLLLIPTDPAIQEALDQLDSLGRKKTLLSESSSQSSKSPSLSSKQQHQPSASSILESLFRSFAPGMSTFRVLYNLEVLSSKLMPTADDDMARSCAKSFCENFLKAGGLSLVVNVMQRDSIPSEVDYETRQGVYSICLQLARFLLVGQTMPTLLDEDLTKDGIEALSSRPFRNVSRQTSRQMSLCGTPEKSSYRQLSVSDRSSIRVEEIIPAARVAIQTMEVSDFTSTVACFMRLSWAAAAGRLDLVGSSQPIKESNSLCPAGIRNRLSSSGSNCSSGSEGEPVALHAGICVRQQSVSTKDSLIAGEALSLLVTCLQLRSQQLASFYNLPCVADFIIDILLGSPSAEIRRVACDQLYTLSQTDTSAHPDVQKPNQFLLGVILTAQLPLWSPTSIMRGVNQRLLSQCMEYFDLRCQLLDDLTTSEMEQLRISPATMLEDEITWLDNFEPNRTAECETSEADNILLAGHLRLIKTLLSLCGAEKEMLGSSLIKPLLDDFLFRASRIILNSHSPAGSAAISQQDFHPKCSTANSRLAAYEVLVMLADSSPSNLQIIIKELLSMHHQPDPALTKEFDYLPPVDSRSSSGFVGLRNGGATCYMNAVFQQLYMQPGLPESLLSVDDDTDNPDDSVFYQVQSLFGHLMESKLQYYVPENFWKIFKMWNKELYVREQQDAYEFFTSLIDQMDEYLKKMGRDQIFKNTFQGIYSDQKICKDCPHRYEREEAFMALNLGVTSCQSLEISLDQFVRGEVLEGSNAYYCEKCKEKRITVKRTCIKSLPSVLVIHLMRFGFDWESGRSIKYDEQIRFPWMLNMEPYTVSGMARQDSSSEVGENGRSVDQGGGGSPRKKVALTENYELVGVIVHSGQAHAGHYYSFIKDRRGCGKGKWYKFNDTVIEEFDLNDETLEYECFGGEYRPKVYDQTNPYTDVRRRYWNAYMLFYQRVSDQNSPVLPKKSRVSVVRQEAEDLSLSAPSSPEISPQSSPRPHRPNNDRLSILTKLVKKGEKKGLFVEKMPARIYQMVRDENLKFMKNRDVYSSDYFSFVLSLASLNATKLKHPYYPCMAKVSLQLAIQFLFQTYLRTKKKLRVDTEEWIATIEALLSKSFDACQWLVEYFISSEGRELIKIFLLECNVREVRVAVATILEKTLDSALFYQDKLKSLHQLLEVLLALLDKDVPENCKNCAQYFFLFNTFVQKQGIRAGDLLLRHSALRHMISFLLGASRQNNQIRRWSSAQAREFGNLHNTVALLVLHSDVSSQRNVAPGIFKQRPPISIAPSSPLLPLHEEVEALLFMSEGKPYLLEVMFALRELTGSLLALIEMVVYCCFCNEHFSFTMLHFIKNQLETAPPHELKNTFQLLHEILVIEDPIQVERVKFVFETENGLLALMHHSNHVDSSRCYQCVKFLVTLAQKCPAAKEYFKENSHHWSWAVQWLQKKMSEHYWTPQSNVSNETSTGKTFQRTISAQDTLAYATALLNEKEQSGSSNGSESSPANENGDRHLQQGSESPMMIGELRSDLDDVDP

Cl.O=C(CCl)N1CCCC(c2ncc[nH]2)C1 (stereo not given)
inactive: USP19 -0.0532 | USP22 0.0588 | USP24 -0.108 | USP25 -0.511 | USP28 -0.212
